Laboratory results: the supplement of paper PMC11732987, “Enantioselective OTUD7B fragment discovery through chemoproteomics screening and high-throughput optimisation” (Communications Chemistry, 2025)

Assays:
Assay in all cases: log2 ratio of Biotin-Ahx-Ub-VS probe labelling (fragment/DMSO); higher = less target engagement (more negative = stronger competition), active = hit call of the paper (q ≤ 0.05, log2 ratio ≤ -1)
Details in all cases: compound concentration: 200 uM; treatment time: 3 h
OTUD6B = biological target: T1, OTUD6B (UniProt Q8N6M0)
T1 sequence (whole entry): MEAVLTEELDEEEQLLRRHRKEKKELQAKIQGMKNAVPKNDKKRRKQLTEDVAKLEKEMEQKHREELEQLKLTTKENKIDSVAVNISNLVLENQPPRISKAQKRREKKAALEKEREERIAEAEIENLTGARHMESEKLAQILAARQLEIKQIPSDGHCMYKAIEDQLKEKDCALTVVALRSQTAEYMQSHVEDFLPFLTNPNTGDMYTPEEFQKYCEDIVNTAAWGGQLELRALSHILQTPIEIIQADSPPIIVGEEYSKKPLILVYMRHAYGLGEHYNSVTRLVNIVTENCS
Summary of the method: (§1)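 Fragment (200 µM) or vehicle was incubated for 3 h with triplicate HEK293T lysate samples of 495 µg, which were then treated with Biotin-Ahx-Ub-VS at 0.5 µM final for 1 h. Labelled DUBs were enriched on NeutrAvidin, digested with LysC and trypsin, and analysed by diaPASEF LC-MS/MS. Values are average log2 fragment/vehicle ratios from an unpaired t-test on global-median-normalised Spectronaut label-free quantities, using proteins with ≥2 unique peptides.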

OTUD7B = biological target: T2, OTUD7B (UniProt Q6GQQ9)
T2 sequence (whole entry): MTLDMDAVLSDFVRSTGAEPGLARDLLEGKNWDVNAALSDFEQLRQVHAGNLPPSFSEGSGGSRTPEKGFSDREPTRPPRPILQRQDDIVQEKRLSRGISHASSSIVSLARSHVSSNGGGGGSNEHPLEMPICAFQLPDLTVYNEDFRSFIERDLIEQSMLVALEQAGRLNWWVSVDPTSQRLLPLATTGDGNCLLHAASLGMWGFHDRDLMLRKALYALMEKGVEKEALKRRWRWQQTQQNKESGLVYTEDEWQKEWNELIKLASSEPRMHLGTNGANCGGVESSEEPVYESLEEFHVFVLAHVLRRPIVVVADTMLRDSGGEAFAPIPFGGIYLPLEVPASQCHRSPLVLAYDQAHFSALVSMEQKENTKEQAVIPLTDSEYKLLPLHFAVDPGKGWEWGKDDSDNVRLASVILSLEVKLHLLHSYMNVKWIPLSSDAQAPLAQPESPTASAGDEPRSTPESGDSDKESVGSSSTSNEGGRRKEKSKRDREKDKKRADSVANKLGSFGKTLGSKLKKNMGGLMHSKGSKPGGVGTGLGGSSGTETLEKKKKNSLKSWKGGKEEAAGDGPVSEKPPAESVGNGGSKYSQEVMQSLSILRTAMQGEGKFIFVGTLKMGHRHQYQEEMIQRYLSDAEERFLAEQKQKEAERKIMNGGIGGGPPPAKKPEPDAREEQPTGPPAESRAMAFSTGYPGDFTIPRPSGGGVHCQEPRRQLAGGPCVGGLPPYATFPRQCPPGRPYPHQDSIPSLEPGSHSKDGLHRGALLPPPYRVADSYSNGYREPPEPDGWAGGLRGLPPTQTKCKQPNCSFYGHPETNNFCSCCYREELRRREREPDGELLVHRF
Summary of the method: as §1

PRPF8 = PRPF8 (UniProt Q6P2Q9)
Summary of the method: as §1

PSMD7 = biological target: T3, PSMD7 (UniProt P51665)
T3 sequence (whole entry): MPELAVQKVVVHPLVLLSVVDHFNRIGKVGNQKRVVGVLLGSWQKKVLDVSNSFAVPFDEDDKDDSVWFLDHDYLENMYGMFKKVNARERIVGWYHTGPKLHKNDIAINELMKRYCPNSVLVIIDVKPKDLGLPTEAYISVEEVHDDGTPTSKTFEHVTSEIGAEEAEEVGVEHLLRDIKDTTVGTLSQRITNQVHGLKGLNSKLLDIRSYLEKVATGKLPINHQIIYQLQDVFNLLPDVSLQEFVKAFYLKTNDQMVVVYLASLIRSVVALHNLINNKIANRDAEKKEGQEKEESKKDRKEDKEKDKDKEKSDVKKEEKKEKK
Summary of the method: as §1

UCHL1 = UCHL1 (UniProt P09936)
Chain of UCHL1 (P09936 whole entry, looked up): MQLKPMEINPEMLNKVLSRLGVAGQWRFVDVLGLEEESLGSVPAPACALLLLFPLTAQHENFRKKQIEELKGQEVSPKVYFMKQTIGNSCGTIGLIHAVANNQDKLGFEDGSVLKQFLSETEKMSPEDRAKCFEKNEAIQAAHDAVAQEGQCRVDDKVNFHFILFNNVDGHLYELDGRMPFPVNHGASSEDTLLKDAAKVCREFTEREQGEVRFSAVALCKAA
Summary of the method: as §1

UCHL3 = biological target: T4, UCHL3 (UniProt P15374)
T4 sequence (whole entry): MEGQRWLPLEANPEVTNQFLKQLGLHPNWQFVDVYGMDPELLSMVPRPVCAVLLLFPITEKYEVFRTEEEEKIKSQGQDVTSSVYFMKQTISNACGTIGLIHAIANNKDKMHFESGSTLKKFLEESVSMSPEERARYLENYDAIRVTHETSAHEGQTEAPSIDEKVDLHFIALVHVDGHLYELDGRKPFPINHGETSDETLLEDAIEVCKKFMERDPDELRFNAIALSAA
Summary of the method: as §1

UCHL5 = biological target: T5, UCHL5 (UniProt Q9Y5K5)
T5 sequence (whole entry): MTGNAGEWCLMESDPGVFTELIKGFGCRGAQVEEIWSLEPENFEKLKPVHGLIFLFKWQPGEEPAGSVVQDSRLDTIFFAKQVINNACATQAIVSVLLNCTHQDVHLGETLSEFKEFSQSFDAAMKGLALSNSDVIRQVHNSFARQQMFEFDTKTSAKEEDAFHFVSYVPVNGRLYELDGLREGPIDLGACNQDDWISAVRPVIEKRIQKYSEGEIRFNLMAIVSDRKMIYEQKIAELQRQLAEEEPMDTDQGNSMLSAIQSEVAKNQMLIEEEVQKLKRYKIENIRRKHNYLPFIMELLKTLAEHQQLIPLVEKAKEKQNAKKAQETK
Summary of the method: as §1

USP10 = USP10 (UniProt Q14694)
Chain of USP10 (Q14694 whole entry): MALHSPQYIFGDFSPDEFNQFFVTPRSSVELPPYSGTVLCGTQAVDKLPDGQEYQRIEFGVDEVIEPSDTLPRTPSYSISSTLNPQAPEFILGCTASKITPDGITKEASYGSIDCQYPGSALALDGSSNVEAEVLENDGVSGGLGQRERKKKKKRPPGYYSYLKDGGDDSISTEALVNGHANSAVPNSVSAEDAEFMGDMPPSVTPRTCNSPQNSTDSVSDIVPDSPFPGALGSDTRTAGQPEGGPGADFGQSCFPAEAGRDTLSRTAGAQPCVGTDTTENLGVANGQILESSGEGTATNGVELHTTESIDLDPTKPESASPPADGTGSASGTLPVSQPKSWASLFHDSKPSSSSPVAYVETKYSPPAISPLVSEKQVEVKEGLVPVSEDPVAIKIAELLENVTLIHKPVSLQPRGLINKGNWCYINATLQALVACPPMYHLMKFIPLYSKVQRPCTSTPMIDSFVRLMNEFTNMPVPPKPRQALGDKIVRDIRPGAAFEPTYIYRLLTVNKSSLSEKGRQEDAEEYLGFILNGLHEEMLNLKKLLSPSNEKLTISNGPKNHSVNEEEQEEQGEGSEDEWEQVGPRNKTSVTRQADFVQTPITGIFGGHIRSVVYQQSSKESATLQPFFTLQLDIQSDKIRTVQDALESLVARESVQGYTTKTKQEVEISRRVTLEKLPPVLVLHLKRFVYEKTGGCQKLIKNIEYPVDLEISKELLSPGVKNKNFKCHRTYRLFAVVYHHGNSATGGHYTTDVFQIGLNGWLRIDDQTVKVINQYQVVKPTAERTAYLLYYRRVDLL
Summary of the method: as §1

USP15 = biological target: T6, USP15 (UniProt Q9Y4E8)
T6 sequence (whole entry): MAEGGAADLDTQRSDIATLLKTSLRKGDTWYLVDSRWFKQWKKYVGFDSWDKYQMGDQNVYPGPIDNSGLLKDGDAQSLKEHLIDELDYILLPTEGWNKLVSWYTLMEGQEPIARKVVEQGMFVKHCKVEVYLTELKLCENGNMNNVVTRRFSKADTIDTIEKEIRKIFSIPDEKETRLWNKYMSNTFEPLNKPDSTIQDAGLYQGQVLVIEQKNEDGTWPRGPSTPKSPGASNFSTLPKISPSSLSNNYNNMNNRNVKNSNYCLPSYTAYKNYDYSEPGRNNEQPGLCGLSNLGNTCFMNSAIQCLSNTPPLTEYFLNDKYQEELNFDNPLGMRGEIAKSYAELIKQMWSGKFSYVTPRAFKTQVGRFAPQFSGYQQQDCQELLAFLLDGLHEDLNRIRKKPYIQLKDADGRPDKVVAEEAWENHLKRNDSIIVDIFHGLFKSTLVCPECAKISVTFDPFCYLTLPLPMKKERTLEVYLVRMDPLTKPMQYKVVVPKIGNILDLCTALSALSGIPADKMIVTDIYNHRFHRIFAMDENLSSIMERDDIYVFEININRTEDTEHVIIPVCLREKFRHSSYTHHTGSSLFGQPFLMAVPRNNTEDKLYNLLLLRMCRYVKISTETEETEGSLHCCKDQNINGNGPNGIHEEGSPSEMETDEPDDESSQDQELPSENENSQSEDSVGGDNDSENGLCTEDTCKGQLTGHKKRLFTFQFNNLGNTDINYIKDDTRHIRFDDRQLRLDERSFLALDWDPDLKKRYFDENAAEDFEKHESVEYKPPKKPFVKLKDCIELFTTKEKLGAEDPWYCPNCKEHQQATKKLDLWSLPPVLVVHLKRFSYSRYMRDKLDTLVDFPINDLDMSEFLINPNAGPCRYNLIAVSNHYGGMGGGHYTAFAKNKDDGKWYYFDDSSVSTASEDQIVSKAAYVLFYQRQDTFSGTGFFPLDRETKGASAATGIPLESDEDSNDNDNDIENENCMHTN
Summary of the method: as §1

USP16 = USP16 (UniProt Q9Y5T5)
Chain of USP16 (Q9Y5T5 whole entry, looked up): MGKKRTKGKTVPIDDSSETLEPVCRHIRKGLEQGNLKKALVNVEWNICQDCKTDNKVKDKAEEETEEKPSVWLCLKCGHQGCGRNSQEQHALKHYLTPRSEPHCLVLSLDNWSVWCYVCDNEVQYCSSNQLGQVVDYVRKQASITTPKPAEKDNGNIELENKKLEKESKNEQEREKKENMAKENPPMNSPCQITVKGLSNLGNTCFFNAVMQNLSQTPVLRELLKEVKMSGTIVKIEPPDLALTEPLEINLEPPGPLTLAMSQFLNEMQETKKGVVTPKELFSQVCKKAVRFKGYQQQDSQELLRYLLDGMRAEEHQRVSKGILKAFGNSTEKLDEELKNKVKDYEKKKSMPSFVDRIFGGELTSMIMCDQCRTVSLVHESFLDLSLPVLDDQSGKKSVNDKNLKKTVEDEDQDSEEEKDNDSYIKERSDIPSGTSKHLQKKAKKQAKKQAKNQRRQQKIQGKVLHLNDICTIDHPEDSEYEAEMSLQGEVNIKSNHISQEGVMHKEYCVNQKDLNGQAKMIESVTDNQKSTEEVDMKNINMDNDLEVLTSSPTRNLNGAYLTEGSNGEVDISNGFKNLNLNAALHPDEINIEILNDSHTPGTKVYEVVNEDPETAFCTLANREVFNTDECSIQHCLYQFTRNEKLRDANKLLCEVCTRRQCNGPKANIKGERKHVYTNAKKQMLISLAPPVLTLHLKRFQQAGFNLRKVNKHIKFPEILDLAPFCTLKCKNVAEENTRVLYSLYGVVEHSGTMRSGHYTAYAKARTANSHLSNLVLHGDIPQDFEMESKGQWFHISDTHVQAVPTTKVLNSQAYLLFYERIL
Summary of the method: as §1

Measured: log2 ratio of Biotin-Ahx-Ub-VS probe labelling

O=C(O)C1Cc2ccccc2CN1C(=O)CCl (stereo not given)
inactive: OTUD6B -0.439 | OTUD7B -0.732 | PRPF8 -0.175 | PSMD7 -0.239 | UCHL3 -0.19 | UCHL5 -0.324 | USP10 -0.112 | USP15 -0.35 | USP16 0.23
active: UCHL1 -1.8
